This is a sample that favours compounds with a hit; in the whole collection about 4.9% have one here.
NLRP3 yeast inh – NALP3 inflammasome inhibitors in reconstituted yeast, primary screen, luminescence, uHTS; Yeast reconstituted NLRP3/ASC/caspase-1, beta-gal luminescence, 24 h; inhibition, % at 10 µM; 330,000 tested, 0.39% active; AID 2825, 2010;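 active = inhibition of 50% or more; inactive = inhibition below 50%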
NALP1 yeast inh – NALP1 inflammasome inhibitors in reconstituted yeast, colorimetric, S. cerevisiae, triplicate retest; S. cerevisiae NALP1/ASC/caspase-1 growth, X-gal OD620, 72 h; 280,000 tested, 0.61% active; inhibition, % at 10 µM; AID 2071, 2009; in the data active = inhibition mostly above about 24%, no sharp cut-off; inactive = mostly below about 32%
TIM10 inh – growth inhibitors of isogenic TIM10 control yeast, primary screen, counter-screen for tim10-1 yeast inhibitor project, luminescence, uHTS; AID 463195, 2010; inhibition, % at 10 µM; 330,000 tested, 1.4% active; S. cerevisiae TIM10 strain growth, BacTiter-Glo luminescence, 24 h;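 active = inhibition of 40% or more at the single tested concentration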;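 also: wild-type TIM10 isogenic control strain grown at permissive 25 °C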
tim10-1 inh – growth inhibitors of tim10-1 mutant yeast, primary screen, luminescence, uHTS; AID 463190, 2010; inhibition, % at 20 µM; S. cerevisiae tim10-1 ts strain growth, BacTiter-Glo, 24 h; 330,000 tested, 2.2% active;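 active = inhibition of at least 40%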;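 also: mutant grown at 25 °C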
tim23-1 inh – growth inhibitors of tim23-1 mutant yeast, primary screen, luminescence, uHTS; S. cerevisiae tim23-1 growth, BacTiter-Glo luminescence, 24 h; inhibition, % at 20 µM; 330,000 tested, 1.3% active; AID 463212, 2010;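 active = growth inhibition of the mutant yeast at or above 50%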;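 also: temperature-sensitive mutant grown at 25 °C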
SKKanGAS inh – S. pyogenes SKKanGAS growth inhibitors in kanamycin, primary screen, streptokinase expression inhibitor project, SKKanGAS strain, BacTiter-Glo luminescence | 6 h | inhibition, % at 7.5 µM | 300,000 tested, 1.3% active;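 active = mean replicate score, as percent of positive control median, at least 50; inconclusive = mean below 50 but one replicate at or above 50; inactive = mean and every replicate below 50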;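 also: strain carries kanamycin resistance gene driven by streptokinase promoter and grows in 40 µg/ml kanamycin; loss of luminescence reflects streptokinase promoter inhibition or plain growth inhibition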
Large screens that a line does not name were inactive; ! = a repeat was not active.

CC1CCCN(S(=O)(=O)c2ccc3c(c2)c(=O)nc2ccccn23)C1 (stereo unspecified)	none
COc1ccc(S(=O)(=O)n2[nH]c(=O)c(CCO)c2C)cc1	NALP1 yeast inh 29
CC(C)=CC(=O)O[C@@H]1Cc2cc3ccc(=O)oc3cc2OC1(C)C	none (no result: NALP1 yeast inh, SKKanGAS inh)
CC(C)c1onc(C(=O)N(C)Cc2ccccc2)c1[N+](=O)[O-]	NALP1 yeast inh 52.9
CCOC(=O)C1C(c2ccc3c(c2)OCO3)NC(=O)NC1(O)C(F)(F)F (stereo unspecified)	none
O=C(Nc1nnc(SCCN2CCOCC2)s1)C1CC(=O)N(c2ccc(F)cc2)C1 (stereo unspecified)	none
Cc1ccccc1OCC(=O)N/N=C/c1ccc(N2CCOCC2)o1	none (no result: SKKanGAS inh)
CC(C)c1ccc(/C=C/C(=O)Nc2ccc(CN3CCOCC3)cc2)cc1	NALP1 yeast inh 40
COc1cc(OC)c(OC)cc1/C=C1\CC(C)C/C(=C\c2cc(OC)c(OC)cc2OC)C1=O (stereo unspecified)	SKKanGAS inh 55.6 (no result: NLRP3 yeast inh, TIM10 inh, tim10-1 inh, tim23-1 inh)
CCOC(=O)c1cnc(SC)nc1Sc1ccccc1Cl	none
CCn1cc(C(=O)NCCCN2CCC(C)CC2)c(=O)c2cc(S(=O)(=O)N3CCOCC3)ccc21	none
COc1ccc(C2c3[nH]c4ccccc4c3CCN2CCCn2cccn2)c(C)c1C (stereo unspecified)	NALP1 yeast inh 51
CC(C)(C)OC(=O)N1CCC(C(=O)Nc2cccc(C(=O)N3CCOCC3)c2)CC1	none (no result: NALP1 yeast inh, SKKanGAS inh)
COc1ccc(S(=O)(=O)Nc2ccccc2C(=O)N2CCCCC2)cc1C	none
Cc1ccc(-c2nn(CCC(=O)O)cc2/C=C\C(=O)c2ccc(Br)cc2)cc1	SKKanGAS inh 73.4
CC(=O)NC(=S)NNC(=O)C(c1ccccc1)c1ccccc1	SKKanGAS inh 80
CSCc1ccc(C(=O)N2CCCC(Nc3ccc(F)cc3)C2)o1 (stereo unspecified)	none
COc1ccc(OC)c(NC(=O)c2cc3n(n2)C(C(F)(F)F)CC(c2ccc4c(c2)OCO4)N3)c1 (stereo unspecified)	none
CC(C)C[C@H](NC(=O)c1[nH]cnc1C(=O)N[C@@H](Cc1ccccc1)C(=O)OC(C)(C)C)C(=O)OC(C)(C)C	SKKanGAS inh 83 (no result: NALP1 yeast inh)
Cc1ccc(S(=O)(=O)CCC(=O)Nc2nc(-c3ccccn3)cs2)cc1	none (no result: NALP1 yeast inh, SKKanGAS inh)
COC(=O)CN(c1ccccc1C)S(C)(=O)=O	NALP1 yeast inh 31.3
O=C(O)CCNC(=O)c1ccc(N=Nc2ccc(O)c(C(=O)O)c2)cc1	none (no result: NALP1 yeast inh)
O=S(=O)(/N=C(/Nc1cccnc1Cl)c1ccccc1)c1ccccc1	none (no result: NALP1 yeast inh, SKKanGAS inh)
COC(=O)C(Nc1ccccc1Cl)(c1cc(C)c(O)c(C)c1)C(F)(F)F (stereo unspecified)	SKKanGAS inh 88
Cc1ccc(Cn2ccc(=O)c(OCc3c(Cl)cccc3Cl)c2C)cc1	SKKanGAS inh 70
CC1CCN(c2nc3ccccc3nc2C(C#N)C(=O)NC2CCCCC2)CC1 (stereo unspecified)	SKKanGAS inh 67.6
COc1cc2nc(N3CCNCC3)nc(N)c2cc1OC	none
Cc1cc(C)c2nc(NNC(=O)c3cc(-c4cccs4)nc4ccccc34)sc2c1	SKKanGAS inh 88.6
Cc1nn(-c2ccccc2)c(Cl)c1C(=O)NNC(=O)c1ccccc1O	none (no result: NALP1 yeast inh, SKKanGAS inh)
CO/N=C(\c1nonc1N)N1CCN(c2ccc([N+](=O)[O-])cc2Cl)CC1	none
Cc1nn2c(COc3ccc(NC(=O)c4ccccc4Cl)cc3)nnc2c2ccccc12	SKKanGAS inh 87
Cc1ccnc(NC(c2cccnc2)c2ccc3cccnc3c2O)c1 (stereo unspecified)	SKKanGAS inh inconclusive
COc1cc(/C=N/Nc2nc(Nc3ccccc3)nc(-n3nc(C)cc3C)n2)cc(OC)c1OC	SKKanGAS inh 75.0
O=C(NC1CCC(Oc2ccc(C(=O)O)cc2)CC1)NC12CC3CC(CC(C3)C1)C2 (stereo unspecified)	none (no result: NALP1 yeast inh, SKKanGAS inh)
Cc1cc(C(=O)N/N=C/c2ccc(C)s2)n[nH]1	none
CCCc1nn(C)c2c(=O)[nH]c(-c3cc(S(=O)(=O)N(CCO)CCO)ccc3OCC)nc12	NALP1 yeast inh 30
CCOc1ccc(NC(=O)c2ccc3[nH]c(=O)c(=O)[nH]c3c2)cc1	none
COc1ccc(NC(C)C(=O)N/N=C/c2c(O)ccc3ccccc23)cc1 (stereo unspecified)	SKKanGAS inh 97
CC1(C)N=C(N)N=C(N)N1c1ccc(Oc2ccc(Cl)cc2)c(Cl)c1	SKKanGAS inh 93.9
COC(CNS(=O)(=O)c1ccc(S(=O)(=O)N2CCCC2)cc1)OC	none
CC(C)Oc1ccc(Cc2cnc(N)nc2N)cc1	none
O=C(COC(=O)/C=C/c1cccs1)Nc1nc(-c2ccccc2)cs1	NALP1 yeast inh 63
O=C(CNc1ccccc1)N/N=C/c1c(O)ccc2ccccc12	SKKanGAS inh 101
Cc1ccc(-n2ncc3c(NCc4ccccc4)ncnc32)cc1	NALP1 yeast inh 40.7
O=[N+]([O-])c1ccc(OCC(O)CN2CCN(c3ccccc3F)CC2)cc1 (stereo unspecified)	NALP1 yeast inh 46.4
COc1ccc2c(c1)OC[C@H]1[C@H]2N2C(=O)c3cc(Cl)ccc3NC(=O)[C@@]2(C)[C@H]1c1ccccc1	none (no result: NALP1 yeast inh, SKKanGAS inh)
COC(=O)c1ccc(NC(=O)Cc2ccc(C)cc2)cc1	NALP1 yeast inh 35
COc1cc([N+](=O)[O-])cc(/C=N/NC(=O)c2cc(C)nc3ccccc23)c1O	SKKanGAS inh 106
Cc1ccc(OCC(=O)NCCNC(=O)c2cnccn2)cc1	none
COC(=O)c1ccccc1NC(=S)NC(=O)c1ccccc1	none
CC(C)(C)c1cc[n+](C2=C([O-])c3ccccc3C(=O)/C2=N\S(=O)(=O)c2cccs2)cc1	SKKanGAS inh 56
Nc1ccc2c(c1)C(=O)c1ccccc1C2=O	none (no result: NALP1 yeast inh)
COc1ccc(C(CC(=O)N2CCCC2)c2c(OC)cc(OC)c3c(-c4ccccc4)cc(=O)oc23)cc1 (stereo unspecified)	none
CCCOc1ccc(C(=O)N(Cc2cccs2)C2CCS(=O)(=O)C2)cc1 (stereo unspecified)	none
CC1CCCCC1NC(=O)CCn1ccc2cc(S(=O)(=O)N3CCCC3)ccc21 (stereo unspecified)	SKKanGAS inh 50.2
CCOC(=O)c1ccc(NC(=O)CC2S/C(=N/N=C/c3c[nH]c4ccccc34)NC2=O)cc1 (stereo unspecified)	SKKanGAS inh 65.1
Cc1ccnc(NC(c2ccsc2)c2ccc3ccc(C)nc3c2O)c1 (stereo unspecified)	SKKanGAS inh 92.9
O=C(N/N=C/c1cccs1)c1cc(-c2ccc3ccccc3c2)n[nH]1	none (no result: NALP1 yeast inh)
CCCCNC(=O)c1cn(CC(C)C)c(=O)c2c1c1ccccc1n2C	SKKanGAS inh 54
CCOC(=O)C1C(c2ccc(O)c(OC)c2)NC(=O)NC1(O)C(F)(F)F (stereo unspecified)	NALP1 yeast inh 34
Cc1ccc2[nH]c(-c3cccc(F)c3)cc(=O)c2c1	none
